Among all 69,000 compounds or so, about 8,600 (12%) showed an effect of 50% or more. The list comes from a sample in which strong results are over-represented; it also holds similar structures and randomly drawn compounds.
tested on: Plasmodium berghei; experiment: Screen against P. berghei liver stage (PbLuc), transformed with Luciferase, at 10uM; type: functional, HepG2; conditions: tested at 10 uM

Structure (SMILES) | INHIBITION [%]
CC(=O)Nc1ccc(OCc2noc(C(=O)N3CCCCC3)n2)cc1 | 17.1
Cc1cccc(C(=O)NCc2ccccc2)n1 | 21
O=C(c1ccn(-c2cccc(Cl)c2)n1)N1CCN(CCO)CC1 | -12.2
O=C(Cc1cccs1)N1CCC2(CC1)COCCN2CC1CC1 | 21.7
O=C(Cc1cccc(O)c1)N1CCCC(OCc2cccnc2)C1 (centres undefined) | 36.2
OCCN1CCN(Cc2coc(-c3ccc(Cl)cc3)n2)CC1 | 11.6
Cn1ccnc1CN1CCN2C[C@H](Oc3ccccc3)C[C@H]2C1 | 39.8
CN1C(=O)C[C@H]2[C@H]1CCN2Cc1cccc(C#N)c1 | 7.77
CN(Cc1ccccc1)c1ncccc1CNC1CCC1 | 22.5
Cc1cc(NC(=O)NCCC(=O)N2CCCc3ccccc32)no1 | 16.1
c1nc(COCC2CC2)c2n1CCCN(CC1CC1)C2 | 11.5
O=C1CC2(CCSC2)C(=O)N1Cc1ncc(-c2cccc(F)c2)o1 (centres undefined) | -26.8
O=C(CCCOc1ccccc1F)Nc1cc[nH]n1 | 11.5
CN(C)CCn1c2c(ccc1=O)CC(NCc1cnn(C)c1)CC2 (centres undefined) | 31.2
CN(C)CCNc1ncccc1CNC(=O)Nc1cc(F)cc(F)c1 | 55.6
Cc1c(F)cccc1S(=O)(=O)NCC(C)(C)CC(C)O (centres undefined) | -11.9
Cc1cc(C)c2cc(CNCC3CCCO3)c3nn(C)c(=O)n3c2c1 (centres undefined) | 55.2
CC1c2ncc(Cn3cccn3)n2CCN1Cc1cccnc1 (centres undefined) | -9.26
CC(=O)N1CCCN(C(=O)c2cnc(OC(C)C)c(Cl)c2)CC1 | 51.1
OCC(O)CN(CCN1CCOCC1)Cc1ccco1 (centres undefined) | 43.9
CC(C)(C)CN(CCC#N)C(=O)c1cccc(CN2CCCC2)c1 | -38.2
COCCNC(=O)[C@H]1C[C@@H]2CCN(CCc3ccccc3)C[C@@H]2O1 | 22.9
CCCn1nc2c(cc1=O)CN(CCN1CCCC1=O)CC2 | -7.35
CCC(NC1Cc2ccccc2C1)c1ccc(S(C)(=O)=O)cc1 (centres undefined) | 29.4
CCCC(=O)N(C)c1cc(C#N)c2ccccc2n1 | -31.7
CCNc1ncc(C(=O)N2Cc3nc(C)[nH]c(=O)c3C2)cn1 | 6.94
CCOc1ccc(SCCS(=O)(=O)CC)cc1 | 3.84

Structure (SMILES) | INHIBITION [%]
Cc1ccccc1CNC(=O)CN1CCCC(Cc2nccn2C)C1 (centres undefined) | -50.8
COc1cc(OC)cc(-c2cc(CN)nc3ccnn23)c1 | -18.2
CC(=O)c1ccccc1-c1cc(C(=O)O)cc(S(=O)(=O)NC(C)C)c1 | -9.2
Cc1nc(NC(=O)NCc2nc3cccc(C)c3n2C)oc1C | 38.6
O=C(Nc1ccccc1N1CCOC1=O)N1CCc2sccc2C1 | 18.4
COCCN1CCCCC12CC(=O)N(c1cccc(C#N)c1)C2 (centres undefined) | 61.1
CNC(=O)C1(c2cnccn2)CCCN1C(=O)c1cccc(F)c1 (centres undefined) | 1.5
CC(C)C(C)N(Cc1cnc2ccccc2n1)Cc1ccco1 (centres undefined) | 47
CC1=Nc2c(c(=O)[nH]n2C(C)C)C(c2ccc3nccnc3c2)S1 (centres undefined) | 58.5
Cc1cc(CN2CCN(C(=O)CCc3cccs3)CC2)on1 | -9.08
Cc1cc(-c2cc(-c3cc(CC(=O)O)cs3)nc(N)c2C#N)oc1C | 33.9
CC(C)NC(=O)COc1ccc(-c2nc(C(C)C)no2)cc1 | 10.7
COc1nc(C)c(C(=O)N2CCC(C(O)Cc3ccccc3)CC2)s1 (centres undefined) | 18.5
Cc1cc(N(Cc2ccon2)S(C)(=O)=O)ccc1Br | -22.6
Cc1ccc(C(=O)NCCCn2cccn2)c(=O)[nH]1 | -1.98
N#Cc1cccc(NC(=O)C2CCCN2c2nccs2)c1 (centres undefined) | 17.865
CN(C)c1cc(CNC(=O)Nc2nnc(C3CC3)s2)ccn1 | -27.8
CC(C)C[C@H](N)COc1cccc(F)c1Oc1ccc(Cl)cc1 | 87.9
CCN1CCC(CC(=O)NCCc2nc(C)c(Cl)s2)CC1 | 13
CCc1cnc(N)nc1NCCC(=O)NC1CCCCC1 | 68.4
Cc1ccc(NC2CCN(C(=O)c3ccc(F)cc3Cl)CC2)nn1 | 56.4
CN(CCOc1ccc(Br)cc1)Cc1cscn1 | -62.6
COCCN1CCC2(CCN(Cc3cccs3)CC2)C1=O | -3.12
CC(C)c1noc(C(C)N2CCN(Cc3nc4ccccc4[nH]3)CC2)n1 (centres undefined) | 53.3
Cc1csc(CN2C[C@@H]3CN(CC4CCOCC4)CCO[C@@H]3C2)n1 | 47.5
CCCc1n[nH]c(C2CN(C(=O)CCc3cscn3)CCO2)n1 (centres undefined) | 25.3
COc1cccc(C(=O)N2CCC(Nc3ccc(C)nn3)CC2)c1 | 21.5
